# Reference: PubChem BioAssay AID431 (Sanford-Burnham Center for Chemical Genomics, 2006)
# The whole screen tested about 63,000 compounds, of which about 1,100 (1.7%) were called active. The sample as a whole holds a higher share of actives than the screen did. Entries with a potency or affinity are not part of this list. Values without a mark were called inactive.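 How the source made its calls: active means compounds whose percent cytotoxicity in the single-dose primary screen, scaled between solvent and toxic-drug controls, exceeds 50; inactive means the rest.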
# Assay: cytotoxicity in KRAS-transformed pancreatic duct cells, primary screen, cell-based, fluorescence, HTS (AID 431);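 further: 0% = DMSO solvent wells and 100% = doxorubicin-treated wells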
# Conditions: HPDE-C7K KRASV12 cells, Alamar Blue viability, 48 h; at 10 µM; hits give high values
row,SMILES,cytotoxicity
1,CCOC(=O)Cn1nc(-c2ccc(Cl)cc2)cc1N,0.5%
2,Cc1cc(C)nc(NC(=O)c2cccc(Cl)c2)n1,-1.9%
3,CCn1c(N)c(C(=O)NCc2ccco2)sc1=S,-5.3%
4,CN(c1ccccc1C(=O)NCc1ccco1)S(C)(=O)=O,3.4%
5,CCOC(=O)c1[nH]c2ccccc2c1NC(=O)CN1CCCCC1,-11.1%
6,CCOC(=O)Cc1csc(NC(=O)c2c(-c3c(F)cccc3Cl)noc2C)n1,-8.5%
7,COc1ccc(CC(=O)Nc2c3c(nn2-c2cccc(C)c2C)CS(=O)C3)cc1OC (stereo unspecified),0.8%
8,CC(/C(O)=C(\C#N)c1nc2ccccc2n1C)N1C(=O)c2ccccc2C1=O (stereo unspecified),0.7%
9,COCCOC(=O)C1=C(C)NC2=C(C(=O)CCC2)C1c1ccc(N(C)C)cc1 (stereo unspecified),3%
10,Cc1cc(NCCCN2CCOCC2)n2ncc(-c3ccc(Cl)cc3)c2n1,23.7%
11,CCN(CC)c1ccc2c(c1)OC(N)=C(C#N)C2c1cccnc1 (stereo unspecified),70.8% (active)
12,COc1ccc(CNc2ccc(-c3ccc(OC)cc3)nn2)cc1,59.4% (active)
13,COc1ccc(N2C(=O)C3CCCN3C2c2ccccc2OC)cc1 (stereo unspecified),-10%
14,Cn1c(N2CCCC2)nc2c1c(=O)n(Cc1ccc(Cl)cc1)c(=O)n2C,26.3%
15,O=C1CC(c2ccco2)CC(O)=C1C=NCCO (stereo unspecified),-9.5%
16,CCOC(=O)C1=C(CSc2nc(C)cc(C)c2C#N)OC(N)=C(C#N)C1c1cccs1 (stereo unspecified),-2.2%
17,OCCNc1ncnc2c1c(-c1ccccc1)c(-c1ccccc1)n2Cc1ccco1,21.6%
18,O=C(NCc1nc2ncc(Br)cc2[nH]1)c1ccccc1,-7.6%
19,O=C(NCC1(N2CCOCC2)CCCCC1)c1ccc(Cl)c(S(=O)(=O)NCc2ccco2)c1,-5.8%
20,CCC(=O)Nc1cc(NC(=O)CSc2ncc(-c3ccc(F)cc3)n2Cc2ccco2)ccc1C,3.3%
21,CCOC(=O)c1nnn(-c2nonc2N)c1COc1ccccc1,-16.7%
22,CC(C)C[C@H](NC(=O)NCc1ccc(Cl)cc1)C(=O)O,5.3%
23,CC(=O)c1cccc(NC(=O)CC2SC(N3CCCCC3)=NC2=O)c1 (stereo unspecified),-7.4%
24,CN(C)CCCN1c2ccccc2Sc2ccccc21,56.1% (active)
25,O=S(=O)(Nc1ncnc2sc3c(c12)CCC3)c1ccc(Cl)s1,50.7% (active)
26,COCCOC(=O)c1[nH]c2c(c1C)C(=O)CC(c1ccccc1)C2 (stereo unspecified),71.5% (active)

row,SMILES,cytotoxicity
1,Cc1c(NC(=O)Nc2cccc(Cl)c2)c(=O)n(-c2ccccc2)n1C,-10.4%
2,O=C1NC2(CCCC2)N=C1c1ccc(Cl)cc1,-2.2%
3,COc1cccc(-n2nnnc2SCC(=O)c2cc(OC)ccc2OC)c1,-8.2%
4,CCOc1c(Br)cc(CNc2ncn[nH]2)cc1OC,2.8%
5,COc1ccc(Br)cc1C(=O)Nc1ccc(O)cc1,-14.3%
6,Cc1n[nH]c(=O)nc1NCc1ccccc1,-17%
7,Cc1nc(Nc2nc(-c3ccccc3)cc(=O)[nH]2)nc2ccccc12,68.2% (active)
8,Cc1c(-c2nc(N)nc(Nc3ccccc3)n2)oc2ccccc12,68.7% (active)
9,CCOc1ccccc1C1CC(=O)NC2=C1C(=O)CCC2 (stereo unspecified),16.8%
10,Cc1ccc2nc(N3CCC(C(=O)O)CC3)nc(-c3ccccc3)c2c1,1%
11,CCc1ccc2c(COC(=O)c3n[nH]c4ccccc34)cc(=O)oc2c1,17.5%
12,Fc1cccc(F)c1CN1CCN(c2ncccn2)CC1,-1.5%
13,COc1ccccc1-n1c(=O)oc2ccc(Cl)cc2c1=O,53.6% (active)
14,O=C(Nc1nc(-c2ccc3c(c2)OCO3)cs1)C1CC1,-0.9%
15,COc1ccc(CCNC(=O)CCn2c(=O)oc3ccccc32)cc1,-9.7%
16,COC(=O)c1cc(=O)n(Cc2ccco2)c(=Nc2ccc(F)c(Cl)c2)s1,26.9%
17,Cc1ccc(Nc2cc(C)nn2-c2nc(C)cc(=O)[nH]2)cc1,101% (active)
18,CCOC(=O)C1=C(C)OC(N)=C(C#N)C1c1ccc(OC)c(C)c1OC (stereo unspecified),2.9%
19,COc1cc(NC(=O)Nc2ccccc2)c(OC)cc1NC(=O)CN1CCCCC1,-3.3%
20,c1cncc(-c2nc(NCc3ccco3)c3ccccc3n2)c1,10.1%
21,CCc1nc2ccccc2c(C(=O)OCC(=O)Nc2ccc(S(=O)(=O)N3CCOCC3)cc2)c1C,43.3%
22,COc1c(Br)cc(Br)cc1/C=N/n1c(C)nnc1C,11.1%
23,COc1cccc(OC)c1-c1nn2c(-c3cc(-c4ccccc4)n[nH]3)nnc2s1,58.4% (active)
24,CNC(=O)c1ccc(N(Cc2ccccc2C)S(C)(=O)=O)cc1,2.8%
25,COc1ccc(OC)c(-n2c(O)cnc2Nc2nc(C)cc(C)n2)c1,-6.2%
